Measured values reported in the supplement of paper PMC4466140.

molecular target: CaNbp2; assay: SPOT peptide array binding signal intensity (averaged, normalized) (arbitrary units (background-subtracted, floor 0; scale differs between SH3 domains)); higher = stronger binding of the SH3 domain to the peptide
Summary of the method: (§1)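 GST-fused SH3 domains from four yeast species were expressed in E. coli BL21(DE3), purified on glutathione Sepharose and incubated at 10 μg/ml overnight at 4°C in TBS-based blocking buffer on cellulose membranes carrying synthetic 15-mer peptides, with cysteines replaced by serines. Bound protein was detected with anti-GST antibody, an HRP anti-mouse secondary and luminol, then imaged and quantified with Genespotter. Binding signal is the normalized, background-subtracted spot intensity averaged over replicates, in arbitrary units that differ between domains.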

Binder | SPOT peptide array binding signal intensity
HGKRRAPLLLAKLDV | 1060

molecular target: CaRvs167; assay: as above
Summary of the method: as §1

Binder | SPOT peptide array binding signal intensity
HGKRRAPLLLAKLDV | 7.67

molecular target: CaRvs167-3; assay: as above
Summary of the method: as §1

Binder | SPOT peptide array binding signal intensity
HGKRRAPLLLAKLDV | 17.5

molecular target: CaSho1; assay: as above
Summary of the method: as §1

Binder | SPOT peptide array binding signal intensity
HGKRRAPLLLAKLDV | 95

molecular target: CaSla1-D1-D2; assay: as above
Summary of the method: as §1

Binder | SPOT peptide array binding signal intensity
HGKRRAPLLLAKLDV | 122

molecular target: CaSla1-D3; assay: as above
Summary of the method: as §1

Binder | SPOT peptide array binding signal intensity
HGKRRAPLLLAKLDV | 8.75

molecular target: ScAbp1; assay: as above
Summary of the method: as §1

Binder | SPOT peptide array binding signal intensity
HGKRRAPLLLAKLDV | 50

molecular target: ScBbc1; assay: as above
Summary of the method: as §1

Binder | SPOT peptide array binding signal intensity
HGKRRAPLLLAKLDV | 12.2

molecular target: ScBem1-D1; assay: as above
Summary of the method: as §1

Binder | SPOT peptide array binding signal intensity
HGKRRAPLLLAKLDV | 30

molecular target: ScBzz1-D1; assay: as above
Summary of the method: as §1

Binder | SPOT peptide array binding signal intensity
HGKRRAPLLLAKLDV | 21.5

molecular target: ScBzz1-D2; assay: as above
Summary of the method: as §1

Binder | SPOT peptide array binding signal intensity
HGKRRAPLLLAKLDV | 27

molecular target: ScCyk3; assay: as above
Summary of the method: as §1

Binder | SPOT peptide array binding signal intensity
HGKRRAPLLLAKLDV | 102

molecular target: ScFus1; assay: as above
Summary of the method: as §1

Binder | SPOT peptide array binding signal intensity
HGKRRAPLLLAKLDV | 136

molecular target: ScHof1; assay: as above
Summary of the method: as §1

Binder | SPOT peptide array binding signal intensity
HGKRRAPLLLAKLDV | 0.5

molecular target: ScHse1; assay: as above
Summary of the method: as §1

Binder | SPOT peptide array binding signal intensity
HGKRRAPLLLAKLDV | 732

molecular target: ScLsb1; assay: as above
Summary of the method: as §1

Binder | SPOT peptide array binding signal intensity
HGKRRAPLLLAKLDV | ≤ 0

molecular target: ScLsb2; assay: as above
Summary of the method: as §1

Binder | SPOT peptide array binding signal intensity
HGKRRAPLLLAKLDV | ≤ 0

molecular target: ScLsb3; assay: as above
Summary of the method: as §1

Binder | SPOT peptide array binding signal intensity
HGKRRAPLLLAKLDV | 16.5

molecular target: ScLsb4; assay: as above
Summary of the method: as §1

Binder | SPOT peptide array binding signal intensity
HGKRRAPLLLAKLDV | ≤ 0

molecular target: ScMyo3; assay: as above
Summary of the method: as §1

Binder | SPOT peptide array binding signal intensity
HGKRRAPLLLAKLDV | 1

molecular target: ScMyo5; assay: as above
Summary of the method: as §1

Binder | SPOT peptide array binding signal intensity
HGKRRAPLLLAKLDV | 5.5

molecular target: ScNbp2; assay: as above
Summary of the method: as §1

Binder | SPOT peptide array binding signal intensity
HGKRRAPLLLAKLDV | 210

molecular target: ScPex13; assay: as above
Summary of the method: as §1

Binder | SPOT peptide array binding signal intensity
HGKRRAPLLLAKLDV | ≤ 0

molecular target: ScRvs167; assay: as above
Summary of the method: as §1

Binder | SPOT peptide array binding signal intensity
HGKRRAPLLLAKLDV | 11.3

molecular target: ScSho1; assay: as above
Summary of the method: as §1

Binder | SPOT peptide array binding signal intensity
HGKRRAPLLLAKLDV | 186

molecular target: ScSla1-D1-D2; assay: as above
Summary of the method: as §1

Binder | SPOT peptide array binding signal intensity
HGKRRAPLLLAKLDV | 126

molecular target: ScSla1-D3; assay: as above
Summary of the method: as §1

Binder | SPOT peptide array binding signal intensity
HGKRRAPLLLAKLDV | 20.5

molecular target: SpAbp1-D1; assay: as above
Summary of the method: as §1

Binder | SPOT peptide array binding signal intensity
HGKRRAPLLLAKLDV | 55

molecular target: SpBbc1; assay: as above
Summary of the method: as §1

Binder | SPOT peptide array binding signal intensity
HGKRRAPLLLAKLDV | 0.5

molecular target: SpBzz1-D1; assay: as above
Summary of the method: as §1

Binder | SPOT peptide array binding signal intensity
HGKRRAPLLLAKLDV | 204

molecular target: SpBzz1-D2; assay: as above
Summary of the method: as §1

Binder | SPOT peptide array binding signal intensity
HGKRRAPLLLAKLDV | ≤ 0

molecular target: SpCyk3; assay: as above
Summary of the method: as §1

Binder | SPOT peptide array binding signal intensity
HGKRRAPLLLAKLDV | 18

molecular target: SpHof1; assay: as above
Summary of the method: as §1

Binder | SPOT peptide array binding signal intensity
HGKRRAPLLLAKLDV | 31.2

molecular target: SpHof1-2; assay: as above
Summary of the method: as §1

Binder | SPOT peptide array binding signal intensity
HGKRRAPLLLAKLDV | 4.25

molecular target: SpHof1-3; assay: as above
Summary of the method: as §1

Binder | SPOT peptide array binding signal intensity
HGKRRAPLLLAKLDV | 242

molecular target: SpHse1; assay: as above
Summary of the method: as §1

Binder | SPOT peptide array binding signal intensity
HGKRRAPLLLAKLDV | 235

molecular target: SpLsb1; assay: as above
Summary of the method: as §1

Binder | SPOT peptide array binding signal intensity
HGKRRAPLLLAKLDV | ≤ 0

molecular target: SpLsb4; assay: as above
Summary of the method: as §1

Binder | SPOT peptide array binding signal intensity
HGKRRAPLLLAKLDV | 21.5

molecular target: SpMyo1; assay: as above
Summary of the method: as §1

Binder | SPOT peptide array binding signal intensity
HGKRRAPLLLAKLDV | 2

molecular target: SpNbp2; assay: as above
Summary of the method: as §1

Binder | SPOT peptide array binding signal intensity
HGKRRAPLLLAKLDV | 63.5

molecular target: SpPex13; assay: as above
Summary of the method: as §1

Binder | SPOT peptide array binding signal intensity
HGKRRAPLLLAKLDV | 10

molecular target: SpRvs167; assay: as above
Summary of the method: as §1

Binder | SPOT peptide array binding signal intensity
HGKRRAPLLLAKLDV | ≤ 0

molecular target: SpSla1-D1-D2; assay: as above
Summary of the method: as §1

Binder | SPOT peptide array binding signal intensity
HGKRRAPLLLAKLDV | ≤ 0

molecular target: SpSla1-D3; assay: as above
Summary of the method: as §1

Binder | SPOT peptide array binding signal intensity
HGKRRAPLLLAKLDV | 2
